# Compound activity: PubChem BioAssay, The Scripps Research Institute Molecular Screening Center
# FBW7 act = FBW7 E3 ligase activators, primary screen, biochemical, AlphaScreen, human | AlphaScreen FBW7–phospho-cyclin E peptide binding, activator screen | F-box/WD repeat-containing protein 7 (Homo sapiens), Q969H0 | 0.13% of 650,000 active | normalized activity (activation), % at 26.1 µM | AID 1259310, 2017; in the data active = normalized activity above about 1.9%;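 note: purified mutant Fbw7 with reduced substrate affinity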
# GPR151 ag = activators of human GPR151, primary screen, cell-based, PathHunter beta-arrestin, luminescence | AID 1508602, 2020 | PathHunter beta-arrestin GPR151 cells | activation, % at 11.2 µM | G-protein coupled receptor 151 (Homo sapiens), Q8TDV0 | 1% of 650,000 active; in the data active = activation above about 4.9%;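 note: 0% = median of compound wells and 100% = cells with positive control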
# Target sequence (Q8TDV0 whole entry, looked up): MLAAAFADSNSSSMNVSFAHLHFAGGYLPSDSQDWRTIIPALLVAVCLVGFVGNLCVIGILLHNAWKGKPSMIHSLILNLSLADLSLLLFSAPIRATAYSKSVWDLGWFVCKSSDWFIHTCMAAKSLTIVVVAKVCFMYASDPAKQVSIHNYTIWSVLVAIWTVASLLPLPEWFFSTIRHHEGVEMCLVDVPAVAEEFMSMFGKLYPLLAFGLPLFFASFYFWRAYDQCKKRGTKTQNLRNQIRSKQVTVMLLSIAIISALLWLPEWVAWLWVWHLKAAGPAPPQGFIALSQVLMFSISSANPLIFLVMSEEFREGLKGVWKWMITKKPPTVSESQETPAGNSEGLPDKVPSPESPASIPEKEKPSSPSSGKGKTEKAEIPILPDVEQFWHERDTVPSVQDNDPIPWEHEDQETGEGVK
# TEAD-YAP inh = TEAD-YAP interaction inhibition, primary screen, TEAD-YAP interaction inhibitor project, luminescence, HEK-TIYL cells; TEAD-Gal4/YAP UAS-luciferase luminescence; inhibition, % at 9.12 µM; 1.4% of 640,000 active; AID 1259422, 2018; in the data active = inhibition above about 32%;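 note: 0% = median of test compound wells and 100% = reference inhibitor wells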
# MITF inh = MITF inhibitors, primary screen, biochemical, AlphaScreen, human. 0.91% of 650,000 active. inhibition, % at 2.6 µM. AlphaScreen MITF homodimerization, bead proximity signal. Microphthalmia-associated transcription factor (Homo sapiens), O75030. AID 1259374, 2018; in the data active = inhibition above about 50%;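 note: 0% = vehicle wells with protein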
# Active calls of the source: *. In the library only some 3.4% were active in any assay of this set; here they are far more common.
SMILES,FBW7 act,GPR151 ag,TEAD-YAP inh,MITF inh
c1ccc2nc(-c3nc4ccccc4o3)ccc2c1,0,-10,77*,0
COc1ccc(C(NC(=O)c2ccccc2)c2ccc3cccnc3c2O)cc1 (centres undefined),-1,-1,38*,46
Cc1[nH]n(-c2ccccc2)c(=O)c1/C=N/N/C(=N/c1ccccn1)c1ccccn1,-1,2,12,52*
CCC(OC(=O)CN1C(=O)C(=O)c2ccccc21)C(=O)NC(C)c1ccccc1 (centres undefined),0,0,1,-8
COc1ccc(Nc2nc3nonc3nc2N/N=C(\C)c2nonc2C)cc1,0,1,52*,4
CCC(Sc1nc2ccccc2c(=O)n1NC(=O)c1ccc(OC)cc1)C(=O)NCc1cccnc1 (centres undefined),0,1,79*,-5
O=C(c1ccco1)N1CCN(C(=O)N2c3ccccc3Sc3ccccc32)CC1,0,0,51*,22
O=S(=O)(c1ccc(Cl)s1)N1CCCCCC1,0,-1,5,-8
Clc1ccccc1CNc1ncnc2ccccc12,0,2,48*,8
CCC(=O)N1CCCC(c2nnc(-c3ccccc3F)s2)C1 (centres undefined),0,-6,74*,6
Cc1cc([N+](=O)[O-])nn1CC(=O)Nc1cccc(F)c1C#N,0,0,36*,6
CCC1CN(Cc2ccoc2)Cc2cc(OC)ccc2O1 (centres undefined),0,0,0,-5
Cc1cnc(Nc2ccncc2)nc1NCc1cccc(C(F)(F)F)c1,0,2,45*,7
O=C(O[C@@H]1Cc2c(O)cc(O)cc2O[C@@H]1c1cc(O)c(O)c(O)c1)c1cc(O)c(O)c(O)c1,0,-1,2,77*
COC(=O)C1C(=O)NC(SCC(=O)Nc2ccc(C)c(C)c2)=C(C#N)C1c1ccccc1OC (centres undefined),0,0,1,3
O=C(COC(=O)c1cccc(N2C(=O)c3ccccc3C2=O)c1)c1ccccc1,0,2,-28,5
CN=c1scc(-c2ccccc2F)n1/N=C/c1ccc(O)c(O)c1O,0,-5,89*,4
CCOc1cccc(/C=C2/NC(=S)NC2=O)c1O,0,-2,51*,11
O=C(NC1CCCCC1)c1c[nH]c2ccc(S(=O)(=O)N3CCOCC3)cc2c1=O,0,0,-8,-1
Oc1ccc(CCNc2cc(Nc3ncccn3)ncn2)cc1,1,0,42*,-13
COc1cc(/C=N/NC(=S)Nc2cccc(C(=O)O)c2)ccc1O,0,-2,32*,-3
COc1ccc(/C=N/Nc2ncnc3nc[nH]c23)cc1,0,-2,58*,11
Cc1cccc(N(C)c2ccnc3c(-c4cccc(C(N)=O)c4)cnn23)c1,0,2,34*,-10
COCCCNC(=O)c1cnn(-c2nccc(-c3ccc(OC)c(F)c3)n2)c1C1CC1,0,-1,48*,13
COc1ccc(OC)c(Cc2nnc(CCC(=O)NCCc3nc(C)c(C)s3)o2)c1,0,-1,-9,11
SMILES,FBW7 act,GPR151 ag,TEAD-YAP inh,MITF inh
O=C1NC(=Nc2ccccc2)S/C1=C/c1cccc(OCc2ccccc2)c1,0,1,-9,-7
CC(C)Oc1ccc(C(=O)NC(CO)C(=O)O)cc1 (centres undefined),1,-1,-5,19
COc1cccc(-n2c(SCC(=O)N3CCN(c4ccccc4OC)CC3)nc3n[nH]c(C)c3c2=N)c1,0,1,43*,14
COc1ccc(CN2CCNC(=O)C2CC(=O)NCc2cccc(F)c2)c(C)c1C (centres undefined),0,0,-10,-11
O=C(Nc1ccc(Oc2ccccc2)cc1)c1ccc(F)c(S(=O)(=O)NC2CCCC2)c1,0,0,65*,0
CCOc1ccc(NC(=O)COc2c(C)cccc2C)cc1,0,0,31,-23
COc1nc(N2CCC(C)CC2)nc(N)c1[N+](=O)[O-],0,-2,-8,-1
COc1ccc(OC)c(/C=C2\C(=O)ON=C2c2ccccc2)c1,0,0,-8,77*
O=C(CN1CCN(S(=O)(=O)c2ccccc2)CC1)c1ccco1,0,-1,6,11
OCc1ccc(-c2cnc3ccc(NC4CCC(O)CC4)nn23)cc1 (centres undefined),0,2,51*,9
Cc1cccc(-n2c(C)cc(C=C3C(=O)NC(=S)NC3=O)c2C)c1,0,0,12,-11
O=C(Nc1ccc(O)cc1)c1ccc([N+](=O)[O-])cc1,0,1,55*,11
CCOC(=O)c1[nH]c(C)c(C(=O)c2cc(F)ccc2F)c1C,0,1,45*,4
O=C(Nc1cccnc1)c1ccc([N+](=O)[O-])cc1Cl,0,-1,-6,-8
CCN(CC)S(=O)(=O)c1ccc(OC)c(NS(=O)(=O)c2ccccc2[N+](=O)[O-])c1,0,2,-11,-17
COc1cc(Nc2nc(Nc3ccc(N4CCOCC4)cc3)ncc2C)cc(OC)c1OC,0,0,66*,2
CCCCCCOc1ccc(/C=C(\C#N)C(=O)NCC2CCCO2)cc1OC (centres undefined),2.0*,-1,-2,9
Cc1ccc(NC(=O)/C=C/c2ccc(C)o2)cc1,0,2,-54,6
CC[n+]1ccc(/C=C/c2ccc(OC)cc2OC)cc1,0,-1,42*,2
O=C(c1cc(-c2cccs2)n(CC(=O)N2CCCc3ccccc32)n1)N1CCOCC1,0,0,51*,-5
COC(=O)c1c(NC(=S)Nc2ccccc2)sc(Cc2ccccc2)c1C,0,1,-4,6
O=C(O)COc1coc(CN2CCN(c3cccc(Cl)c3)CC2)cc1=O,0,-2,5,-14
CN(CCc1ccccn1)c1nc2nonc2nc1NCc1ccccc1,0,-1,-1,4
COC(=O)c1[nH]c2c(c1C)C(=O)CC(c1ccccc1Cl)C2 (centres undefined),0,0,52*,20
O=C(CCCCN1CCCCC1)Nc1nc(-c2ccccc2)cs1,0,2,-38,-1
SMILES,FBW7 act,GPR151 ag,TEAD-YAP inh,MITF inh
COc1ccc(-c2cnc(NCCCn3ccnc3)nc2)cc1,0,2,0,22
O=C(Nc1ccc(N2CCCCC2)cc1)c1cc([N+](=O)[O-])ccc1N1CCOCC1,0,0,7,11
COc1ccc(-c2ncc(C(=O)NCc3cccc(C(F)(F)F)c3)s2)cc1,0,-3,-2,0
COCCn1nnnc1C(c1cc(OC)ccc1OC)N1CCN(C)CC1 (centres undefined),0,-1,-4,8
Cc1cc(C)c(S(=O)(=O)NNC(=O)c2ccc([N+](=O)[O-])cc2)c(C)c1,0,2,6,0
N=C1c2ccccc2CN1CC(=O)c1ccc(-c2ccccc2)cc1,0,-3,80*,-6
